In PubChem BioAssay (NCATS) one finds outcome data, which are given here for 40 compounds.

Structures are written as SMILES. Records with an inconclusive call do not appear. Calls of active or inactive are those of the source. Calls follow the shape of the dose curve; as a rule, active = well fitted curve in the direction sought with a large enough effect; inconclusive = small, poorly fitted or top-dose-only effect, or another doubt; inactive = no such curve, though single readings can be large or run the other way.

Sequence of Protein phosphatase 1D (Homo sapiens) (O15297 whole entry, looked up): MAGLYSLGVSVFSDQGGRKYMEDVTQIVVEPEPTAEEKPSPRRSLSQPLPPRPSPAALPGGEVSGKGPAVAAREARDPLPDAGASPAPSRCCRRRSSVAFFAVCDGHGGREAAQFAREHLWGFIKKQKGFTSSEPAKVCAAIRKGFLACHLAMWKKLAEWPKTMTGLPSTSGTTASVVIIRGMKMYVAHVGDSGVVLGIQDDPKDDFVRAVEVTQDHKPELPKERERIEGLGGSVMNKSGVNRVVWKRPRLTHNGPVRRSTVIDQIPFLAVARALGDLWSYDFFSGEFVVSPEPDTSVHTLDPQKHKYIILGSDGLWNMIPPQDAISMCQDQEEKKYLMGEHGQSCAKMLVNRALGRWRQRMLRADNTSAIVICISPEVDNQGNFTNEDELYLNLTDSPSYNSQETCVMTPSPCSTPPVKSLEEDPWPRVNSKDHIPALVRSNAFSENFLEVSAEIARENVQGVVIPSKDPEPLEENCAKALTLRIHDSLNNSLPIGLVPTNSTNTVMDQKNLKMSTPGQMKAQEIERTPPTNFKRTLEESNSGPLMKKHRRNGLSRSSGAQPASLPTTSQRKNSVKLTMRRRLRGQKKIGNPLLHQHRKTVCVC

This assay concerns the target Protein phosphatase 1D (Homo sapiens) (UniProt O15297). In words: Rhodamine-PBP qHTS Assay for Modulators of WT P53-Induced Phosphatase 1 (WIP1) (AID 1347425). Particulars: recombinant WIP1, Rhodamine-PBP phosphate fluorescence, real-time; series mostly up to 57.5 µM. An excerpt:
Assay Provider (PI): Nathan Coussens Ph.D.
National Center for Advancing Translational Sciences (NCATS), Rockville, MD
National Institute of Health (NIH), Bethesda, Maryland
WT P53-Induced Phosphatase 1 (WIP1) is a member of the magnesium-dependent serine/threonine protein phosphatase (PPM) family and is induced by P53 in response to DNA damage. In several human cancers, the WIP1 protein is overexpressed, which is generally associated with a worse prognosis. Although WIP1 is an attractive therapeutic target, no potent, selective, and bioactive small-molecule modulator with favorable pharmacokinetics has been reported. Phosphatase enzymes are among the most challenging targets for small molecules because of the difficulty of achieving both modulator selectivity and bioavailability. Another major obstacle has been the availability of robust and physiologically relevant phosphatase assays that are suitable for high-throughput screening.
Here, we describe two orthogonal biochemical WIP1 activity assays that utilize phosphopeptides from native WIP1 substrates. We optimized a RapidFire MS assay to quantify the enzymatically dephosphorylated peptide reaction product in a 384-well format. Additionally, a redshifted Rhodamine-PBP fluorescence assay was optimized in a 1,536-well format to enable real-time WIP1 activity measurements through the detection of the orthogonal reaction product, Pi. We validated these two optimized assays by quantitative high-throughput screening against the National Center for Advancing Translational Sciences (NCATS) Pharmaceutical Collection and used secondary assays to confirm and evaluate inhibitors identified in the primary screen.
SEQUENCE No. (e.g., 1, 2, 3, etc.); […] (e.g., Cells, Incubation, Reagent, etc.); VALUE; DESCRIPTION
1; Reagent; 3 uL; WIP1 (6.7 nM), Rh-PBP (13.3 uM), columns 1-48
3; Library Compounds; 23 nL; NCATS Pharmaceutical Collection, column 5-48
4; Control Compounds; DMSO in column 2, GSK2830371 (57.5 uM, final) in 3-fold serial dilutions in column 3, GSK2830371 (1.15 uM, final) in column 4
5; Time; 1 hr; incubation
6; Detection; fluorescence (f0); ViewLux, excitation filter = 525 nm, emission filter = 598 nm
7; Reagent; 1 uL; VEPP-pS-QETFS (40 uM), columns 2-48
8; Detection; fluorescence (f1); ViewLux, excitation filter = 525 nm, emission filter = 598 nm
NOTES (numbers refer to sequence above)
1 & 2; Black medium binding Greiner 1536-well plates (# 789176-F); assay buffer: 50 mM Tris-HCl pH 7.5, 30 mM MgCl2, 1mM TCEP, 0.1 mM EGTA, 75 ug/mL BSA; dispensed with a BioRaptr liquid handler (Beckman Coulter).
3 & 4; Kalypsys pintool (equipped with 1536 pinhead, Wako USA) transfer. Tip wash sequence: DMSO, methanol, 3 sec vacuum dry.
5; Room temperature incubation.
7; VEPPL-pS-QETFS in assay buffer dispensed with a BioRaptr; final reaction conditions: 5 nM WIP1, 10 uM VEPPL-pS-QETFS, 10 uM Rh-PBP, 50 mM Tris-HCl pH 7.5, 30 mM MgCl2, 1 mM TCEP, 0.1 mM EGTA, 75 ug/mL BSA.
8; Measurement taken at 1 min intervals for 11 min. Delta readout = f1 - f0.
On to `COc1ccc2cc(C=O)ccc2c1`, for which the outcome was inactive.

`CC[N+]1(CC)CCC(=C(c2ccccc2)c2ccccc2)C1C` (stereo not given): the outcome was inactive.

Turning to `CC(=O)Nc1ccc(S(=O)(=O)Nc2cc(C)on2)cc1`, the outcome was inactive. As for `CCCCCCCCCCCCCCCCCCN(C)C`, the outcome was inactive. In the case of `Cc1ccc(CCn2c3c(c4cc(Cl)ccc42)CN(C)CC3)cn1`, the outcome was inactive. As for `CCOC(=O)O[C@]1(C(=O)OCCl)CC[C@H]2[C@@H]3CCC4=CC(=O)C=C[C@]4(C)[C@H]3[C@@H](O)C[C@@]21C`, the result was inactive. As for `C=CC[N+]1([C@H]2C[C@H]3[C@@H]4CC[C@H]5C[C@H](OC(C)=O)[C@@H](N6CCCCC6)C[C@]5(C)[C@H]4CC[C@]3(C)[C@H]2OC(=O)CC)CCCCC1`, the entry is “inactive”; as for `CCCCCCOC(=O)NC(=N)c1ccc(NCc2nc3cc(C(=O)N(CCC(=O)OCC)c4ccccn4)ccc3n2C)cc1`, “inactive”. As for `O=C(O)Cc1ccc(OCCNC[C@H](O)c2ccccc2)cc1`, the entry is “inactive”. To `CN1CCN(N)CC1` belongs “inactive”; to `Nc1cc(C(F)(F)F)ccc1S`, “inactive”. With `CC(COc1ccccc1)NN` (stereo not given), the result was inactive. To `C[N+](C)(CCOc1ccccc1)Cc1cccs1` belongs “inactive”.

Regarding `O=C(O)c1ccccc1Nc1cc(Cl)ccc1C(=O)O`, the outcome was inactive. To `CN(C(=O)C(Cl)Cl)c1ccc(OC(=O)c2ccco2)cc1` belongs “inactive”; to `C[C@H](CN1CCCC1)C(=O)c1ccc(C(F)(F)F)cc1`, “inactive”; to `Cc1ccc(/C=N/n2c(-c3ccccc3)csc2=S)cc1`, “inactive”.

In the case of `CCCCCCn1c(=O)c2c(ncn2C)n(C)c1=O`, the result was inactive. To `O=C1NC(c2ccccc2)(c2ccccc2)C(=O)N1COP(=O)(O)O` belongs “inactive”; to `N#CC1(c2ccc(F)cc2)CCC(=O)CC1`, “inactive”.

Take `O=C(OCCN1CCOCC1)c1cccnc1Nc1cccc(C(F)(F)F)c1`: the result was inactive. For the compound `COc1ccccc1OCC1CNC(=O)O1` (stereo not given), the result was inactive. To `O=C1Cc2cc(Cl)ccc2N1` belongs “inactive”; to `C#CC(C)(CC)OC(=O)c1ccccc1C(=O)O` (stereo not given), “inactive”.

In the case of `CCN1C(=O)c2ccccc2C1Nc1ccc(OCCN2CCCCC2)cc1` (stereo not given), the outcome was inactive. As for `CC(C(O)c1ccccc1)N(C)CCOC(c1ccccc1)c1ccccc1` (stereo not given), the entry is “inactive”; as for `COc1c(C)c2c(c(O)c1C/C=C(\C)CCC(=O)OCCN1CCOCC1)C(=O)OC2`, “inactive”.

For the compound `CCC(=O)O[C@]1(C(=O)COC)[C@@H](C)C[C@H]2[C@@H]3CCC4=CC(=O)C=C[C@]4(C)C3(F)[C@@H](O)C[C@@]21C` (stereo not given in full), the outcome was inactive.

On to `CO/N=C(/C(=O)N[C@@H]1C(=O)N2C(C(=O)O)=C(Cn3nnc(C)n3)CS[C@H]12)c1csc(N)n1`, for which the result was inactive. To `O=C(O)[C@@H](O)[C@H](O)[C@H](O)[C@@H](O)C(=O)O` belongs “inactive”. As for `O=c1[nH]sc2cc(Cl)ccc12`, the entry is “inactive”; as for `CO/N=C(\C(=O)O)c1csc(NC(=O)CCl)n1`, “inactive”; as for `Oc1ccc(CCNCCCCCCNCCc2ccccc2)cc1O`, “inactive”. To `Cc1cccc(N(C)C(=S)Oc2ccc3c(c2)CCC3)c1` belongs “inactive”; to `NS(=O)(=O)c1cc2c(cc1Cl)CN(C1CCCCC1)C2=O`, “inactive”. With `CCN(CC)CC(=O)Nc1c(C)cccc1C(=O)OC`, the result was inactive. To `O=C(CCOCCOCCOCCOCCC(=O)Nc1c(I)cc(I)c(C(=O)O)c1I)Nc1c(I)cc(I)c(C(=O)O)c1I` belongs “inactive”; to `CN1C(=O)CC(C)(c2ccccc2)C1=O` (stereo not given), “inactive”; to `Oc1cccc2[nH]ccc12`, “inactive”. As for `C1N2CN3CN1CN(C2)C3`, the entry is “inactive”.
